Assay outcomes (PubChem BioAssay)
Vaccinia mCherry: inhibitors of vaccinia virus infection (mCherry reporter signal) | Vaccinia virus mCherry reporter infection, fluorescence | 0.63% of 310,000 active | Potency, µM (top dose mostly 36.5 µM), for the others: at the top dose activity change, negative = inhibition, most hits filed as inhibitors; calls by dose curve; tested in A549 cells; also: nearly all actives have a fitted effect of over 35% in size
HCV inh: blocks hepatitis C virus; Huh7.5.1 HCVcc-Cre infection, luciferase reporter, 44 h; Potency, µM (series often up to 41.8 µM), for the others: at the top dose activity change, negative = inhibition, most hits filed as inhibitors; 3.4% of 340,000 active; active = well fitted inhibition curve with a large enough effect; inconclusive = small, poorly fitted or top-dose-only effect, or another doubt; inactive = no such curve, though single readings can be large or run the other way
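HCVcc-Cre virus at an moi near 0.5 was added right after compound to cells cultured 4 h from seeding (1,000 cells/well). Luciferase activity was determined 44 h later, 15 min after substrate addition at RT.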
Vaccinia Venus: inhibitors of vaccinia virus (Venus reporter) | Vaccinia virus Venus reporter expression, fluorescence | Potency, µM (top dose mostly 36.5 µM), for the others: top-dose activity change, negative = inhibition, usual class: inhibitors | 0.46% of 330,000 active; calls by dose curve; tested in A549 cells; also: nearly all actives have a fitted effect of over 30% in size
An asterisk follows results filed as active; i = inactive; u = inconclusive; x = no result shown; [ ] = remark or other dose. Only some compounds are listed: those with a hit (about 3.3% of all), similar ones and a draw of the others. % is scaled to controls: 0 for no effect and ±100 for the full control effect; potency is read from the fitted curve at half-maximal effect.

SMILES	Vaccinia mCherry	HCV inh	Vaccinia Venus
CCOC(=O)C(CC)Sc1ccc2nnc(-c3ccc(F)cc3)n2n1 (stereo not given)	-21%	x	6%
CC(=O)Nc1ccc(NC(=O)c2cc([N+](=O)[O-])cc([N+](=O)[O-])c2)cc1	-30%	-1%	-10%
COc1ccccc1NC(=O)CSc1nnc(COc2ccc(Cl)cc2)n1Cc1ccco1	x	11µM*	x
O=C(NCC1CCCO1)C1CC(=O)N(c2ccc(Cl)cc2)C1 (stereo not given)	-11%	-11%	-14%
COc1ccc(C(=O)CC(=O)c2ccccc2)cc1	i	-10%	-3%
Cc1ccc(-c2csc(NC(=O)C3CCN(S(=O)(=O)c4cccs4)CC3)n2)cc1	u	10µM*	-29%
CCN1C(=O)[C@@H]2[C@@H](c3ccc(-c4ccc(Cl)c(Cl)c4)cc3)N3CCCC[C@@]3(C(=O)OC)[C@@H]2C1=O	i	14%	-23%
Cc1cccc(C(=O)OC(C)C(=O)Nc2ccc(S(=O)(=O)Nc3ncccn3)cc2)c1C (stereo not given)	x	1%	x
O=C(Nc1ccc(S(=O)(=O)N2CCCCC2)cc1)c1ccc(CN2CCc3ccccc3C2)cc1	x	35µM*	u
O=C(COC(=O)/C=C/c1ccccc1)NC1CCS(=O)(=O)C1 (stereo not given)	x	16%	x
O=C(NNC(=O)C1CCN(Cc2ccccc2)CC1)c1cccc(Cl)c1	x	10µM*	-19%
CCCCNC(=S)Nc1ccc(F)cc1	-16%	4%	-11%
COc1ccc(-c2[nH]ncc2CN2CCC(OCc3ccccn3)CC2)c(F)c1	x	3%	x
Clc1ccc(N=NN2CCOCC2)cc1	-5%	5%	-11%
COc1cc(C(=O)NCCc2ccc3c(c2)OCO3)cc(OC)c1OC	-10%	-9%	-6%
CCn1ccc2cc(S(=O)(=O)N3CCCN(C(=O)Nc4ccc(C)cc4Cl)CC3)ccc21	-7%	x	1%
COc1cc(C(=O)Nc2nc(C)c(Cc3ccc4c(c3)OCO4)s2)cc(OC)c1OC	x	10µM*	x
COc1ccccc1CCNC(=O)c1cc(-c2ccccn2)nc2ccccc12	-20%	11µM*	-16%
Cc1noc(Cn2c(=O)c3ccccc3n(CC(=O)Nc3cccc(Cl)c3C)c2=O)n1	-13%	x	0%
Cc1nn(Cc2ccc(Cl)cc2)c(C)c1NC(=O)c1cc(C(C)C)on1	-27%	11µM*	-2%
Cc1ccc(S(=O)(=O)N2CCN(C(=O)C3COc4ccccc4O3)CC2)cc1C (stereo not given)	i	x	-17%
OC(CBr)C[n+]1cc(Br)cc2ccccc21 (stereo not given)	-25%	x	-15%
COc1ccc(NC(=O)c2cc(C)no2)cc1Cl	i	-8%	-11%
Cc1ccc(SCCCCN2CCOCC2)cc1	i	-4%	-13%
S=C(Nc1ccc(Cl)cc1Cl)NC1CCN(Cc2ccccc2)CC1	-9%	u	u
SMILES	Vaccinia mCherry	HCV inh	Vaccinia Venus
Cn1c(CNc2nc3ccccc3n2CCN2CCCCC2)nc2ccccc21	i	u	u
Cc1cc2oc(=O)cc(CSc3nnc(C)n3N)c2cc1C(C)C	x	21%	-3%
COc1ccc(C)cc1S(=O)(=O)NCCC1=CCCCC1	x	35µM*	x
CCOC(=O)c1ccc2c(c1)nc(C1CCN(S(=O)(=O)c3cccs3)CC1)n2CC	u	6.3µM*	-25%
Cc1ccc(S(=O)(=O)NCc2ccccc2)cc1C(=O)N1CCCC(C(F)(F)F)C1 (stereo not given)	-9%	-9%	u
COc1cc2c(cc1NC(=O)CSc1nnc(Cc3cccs3)n1Cc1ccco1)oc1ccccc12	x	2µM*	x
CSc1ccc(CCNC(=O)Cn2ccc3cc(S(=O)(=O)N4CCCCCC4)ccc32)cc1	-19%	x	-9%
CCC1C(=O)NCCN1Cc1ccc2c(c1)CN(Cc1cc(OC)c3c(c1)OCO3)CCO2 (stereo not given)	-16%	x	-19%
COc1ccc2oc(C(=O)Nc3ccc(S(=O)(=O)N(C)C4CCN(C)CC4)cc3)c(C)c2c1	x	11µM*	x
COc1cc2c(NC3CCN(C(C)C)CC3)nc(N3CCCN(C)CC3)nc2cc1OCCOCCN(C)C	1.6µM*	x	1.8µM*
Cc1ccc(-c2cc(C(=O)N3CCN(c4ccccc4O)CC3)c3ccccc3n2)o1	u	-11%	-20%
CCOC(=O)C1(Cc2ccccc2)CCN(Cc2cn(CC(=O)OC)c3ccccc23)CC1	-9%	23%	-6%
Cc1sc2ncnc(N3CCC(C(=O)Nc4ccc(C#N)cc4)CC3)c2c1C	-11%	7%	-3%
Cc1oc(-c2ccc(Cl)cc2)nc1CN1CCCC(C(=O)N2CCN(C(=O)c3ccco3)CC2)C1 (stereo not given)	u	2µM*	u
CCOc1nc(-c2ccccc2)ccc1-c1noc(-c2ccco2)n1	-13%	10µM*	-9%
c1cncc(-c2nnc(-c3cccnc3)nn2)c1	-9%	u	2%
COc1cc(/C=N/NC(=O)c2cc(C3CC3)[nH]n2)cc(OC)c1OC	x	1%	x
